Experimental data: PubChem BioAssay (NCATS)
Results filed as inconclusive are left out. Activity calls are given as the source filed them. The call rests on the fitted dose curve; in most records, active means well fitted cell-killing curve with a large enough effect; inconclusive means small, poorly fitted or top-dose-only effect, or effect the other way; inactive means flat fitted curve, though single readings scatter.

How the values were obtained:
Assay in all cases: Primary qHTS to identify gynecologic anti-cancer compounds using libraries of approved drugs and bioactive compounds (AID 1345084); further: nearly all actives have a fitted effect of over 55% in size
CAOV3 = conditions: Gynecologic cancer cell panel viability, ATPlite luminescence, 48 h; series mostly up to 57.5 µM
Outline: (§1)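 Measured: luminescence after ATPlite addition (15 min, RT). Exposure: 48 h, 37 C, 5% CO2.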

CASKI = conditions: Gynecologic cancer cell panel viability, ATPlite luminescence, 48 h; series mostly up to 57.5 µM
Outline: as §1

Es-2 = conditions: Gynecologic cancer cell panel viability, ATPlite luminescence, 48 h; series mostly up to 57.5 µM
Outline: as §1

HeLa = conditions: Gynecologic cancer cell panel viability, ATPlite luminescence, 48 h; series mostly up to 57.5 µM
Outline: as §1

Hek293T = conditions: Gynecologic cancer cell panel viability, ATPlite luminescence, 48 h, control line for the selectivity index; series mostly up to 57.5 µM
Outline: as §1

JEG-3 = conditions: Gynecologic cancer cell panel viability, ATPlite luminescence, 48 h; series mostly up to 57.5 µM
Outline: as §1

OV90 = conditions: Gynecologic cancer cell panel viability, ATPlite luminescence, 48 h; series mostly up to 57.5 µM
Outline: as §1

PA-1 = conditions: Gynecologic cancer cell panel viability, ATPlite luminescence, 48 h; series mostly up to 57.5 µM
Outline: as §1

SKOV3 = conditions: Gynecologic cancer cell panel viability, ATPlite luminescence, 48 h; series mostly up to 57.5 µM
Outline: as §1

Tov-21-G = conditions: Gynecologic cancer cell panel viability, ATPlite luminescence, 48 h; series mostly up to 57.5 µM
Outline: as §1

Tov112D = conditions: Gynecologic cancer cell panel viability, ATPlite luminescence, 48 h; series mostly up to 57.5 µM
Outline: as §1
On the % scale 0 is the no-effect control and ±100 the full control effect.

C/C=C(/C)C(=O)O[C@H]1C=C(C)C[C@H](OC(=O)c2ccc(O)cc2)C2[C@](O)(C(C)C)CC[C@@]21C (stereo partly specified)
inactive: Potency (CAOV3) | Potency (CASKI) | Potency (Es-2) | Potency (HeLa) | Potency (Hek293T) | Potency (JEG-3) | Potency (OV90) | Potency (PA-1) | Potency (SKOV3) | Potency (Tov-21-G) | Potency (Tov112D)

C=CC(C)(O)CC/C=C(\C)C(=O)OC1CC2(C(=O)O)CCC3(C)C(=CCC4C5(C)CCC(OC6OC(COC7OCC(O)C(O)C7O)C(O)C(OC7OCC(O)C(O)C7O)C6OC6OC(CO)C(O)C(O)C6OC6OCC(O)C(O)C6O)C(C)(C)C5CCC43C)C2CC1(C)C (stereo unspecified)
inactive: activity change, negative = cytotoxicity (CAOV3) 2.82% [at 6.55 µM] | activity change, negative = cytotoxicity (CASKI) 0.559% [at 6.55 µM] | activity change, negative = cytotoxicity (Es-2) 6.29% [at 6.55 µM] | activity change, negative = cytotoxicity (HeLa) 13.4% [at 6.55 µM] | activity change, negative = cytotoxicity (Hek293T) -1.17% [at 6.55 µM] | activity change, negative = cytotoxicity (JEG-3) -1.3% [at 6.55 µM] | activity change, negative = cytotoxicity (OV90) 0.467% [at 6.55 µM] | activity change, negative = cytotoxicity (PA-1) 9.33% [at 6.55 µM] | activity change, negative = cytotoxicity (SKOV3) -0.175% [at 6.55 µM] | activity change, negative = cytotoxicity (Tov-21-G) 1.97% [at 6.55 µM] | activity change, negative = cytotoxicity (Tov112D) 4.31% [at 6.55 µM]

O=C(O[C@H]1[C@@H]2C=CO[C@@H](O[C@@H]3O[C@H](CO)[C@@H](O)[C@H](O)[C@H]3O)[C@@H]2[C@@]2(CO)O[C@@H]12)c1ccc(O)cc1
inactive: Potency (CAOV3) | Potency (CASKI) | Potency (Es-2) | Potency (HeLa) | Potency (Hek293T) | Potency (JEG-3) | Potency (OV90) | Potency (PA-1) | Potency (SKOV3) | Potency (Tov-21-G) | Potency (Tov112D)

C=C1CCC2C(OC(=O)C2(O)COC(C)=O)C2C(=C)C(O)CC12 (stereo unspecified)
inactive: Potency (CAOV3) | Potency (CASKI) | Potency (Es-2) | Potency (HeLa) | Potency (Hek293T) | Potency (JEG-3) | Potency (OV90) | Potency (PA-1) | Potency (SKOV3) | Potency (Tov-21-G) | Potency (Tov112D)

C=C1[C@H]2[C@H](O[C@@H]3O[C@H](COC(=O)/C=C/c4cc(OC)c(O)c(OC)c4)[C@@H](O)[C@H](O)[C@H]3O)OC=C(C(=O)O)[C@H]2C[C@@H]1O
inactive: Potency (CAOV3) | Potency (CASKI) | Potency (Es-2) | Potency (HeLa) | Potency (Hek293T) | Potency (JEG-3) | Potency (OV90) | Potency (PA-1) | Potency (SKOV3) | Potency (Tov-21-G) | Potency (Tov112D)

CC(=O)NC(CCC(=O)O)C(=O)NCCc1ccc(O)cc1 (stereo unspecified)
inactive: Potency (CAOV3) | Potency (CASKI) | Potency (Es-2) | Potency (HeLa) | Potency (Hek293T) | Potency (JEG-3) | Potency (OV90) | Potency (PA-1) | Potency (SKOV3) | Potency (Tov-21-G) | Potency (Tov112D)

COc1c2c(c(C)c3c1C(=O)OC3)OC1(C)CC(O)C3(O)C(C)(C)OC(=O)CCC3(C)C1C2 (stereo unspecified)
inactive: Potency (CAOV3) | Potency (CASKI) | Potency (Es-2) | Potency (HeLa) | Potency (Hek293T) | Potency (JEG-3) | Potency (OV90) | Potency (PA-1) | Potency (SKOV3) | Potency (Tov-21-G) | Potency (Tov112D)

C=C(C(=O)OC)C1CCC2(C)C(O[C@@H]3O[C@H](CO)[C@@H](O)[C@H](O)[C@H]3O)CC(=O)C(C)C2C1O (stereo partly specified)
inactive: Potency (CAOV3) | Potency (CASKI) | Potency (Es-2) | Potency (HeLa) | Potency (Hek293T) | Potency (JEG-3) | Potency (OV90) | Potency (PA-1) | Potency (SKOV3) | Potency (Tov-21-G) | Potency (Tov112D)

CC1=CC(=O)CC(C)(C)C1(O)CCC(C)O (stereo unspecified)
inactive: Potency (CAOV3) | Potency (CASKI) | Potency (Es-2) | Potency (HeLa) | Potency (Hek293T) | Potency (JEG-3) | Potency (OV90) | Potency (PA-1) | Potency (SKOV3) | Potency (Tov-21-G) | Potency (Tov112D)

CC(=O)O[C@H]1[C@H](Oc2ccccc2COC(=O)C2(O)C=CCCC2=O)O[C@H](CO)[C@@H](O)[C@@H]1O (stereo partly specified)
inactive: Potency (CAOV3) | Potency (CASKI) | Potency (Es-2) | Potency (HeLa) | Potency (Hek293T) | Potency (JEG-3) | Potency (OV90) | Potency (PA-1) | Potency (SKOV3) | Potency (Tov-21-G) | Potency (Tov112D)

C=CC(C)(C)C1(CC2NC(=O)C3CCCN3C2=O)C(=O)Nc2cc3c(cc21)C=CC(C)(C)O3 (stereo unspecified)
inactive: Potency (CAOV3) | Potency (CASKI) | Potency (Es-2) | Potency (HeLa) | Potency (Hek293T) | Potency (JEG-3) | Potency (OV90) | Potency (PA-1) | Potency (SKOV3) | Potency (Tov-21-G) | Potency (Tov112D)

CC(=O)O[C@H]1CC[C@@]2(CI)C(=CC[C@@H]3[C@@H]2CC[C@]2(C)[C@@H]([C@H](C)CCCC(C)C)CC[C@@H]32)C1
inactive: activity change, negative = cytotoxicity (CAOV3) 9.25% [at 11.6 µM] | activity change, negative = cytotoxicity (CASKI) -2.47% [at 11.6 µM] | activity change, negative = cytotoxicity (Es-2) -1.33% [at 11.6 µM] | activity change, negative = cytotoxicity (HeLa) 10.9% [at 11.6 µM] | activity change, negative = cytotoxicity (Hek293T) 4.14% [at 11.6 µM] | activity change, negative = cytotoxicity (JEG-3) -2.55% [at 11.6 µM] | activity change, negative = cytotoxicity (OV90) -2.38% [at 11.6 µM] | activity change, negative = cytotoxicity (PA-1) 22.4% [at 11.6 µM] | activity change, negative = cytotoxicity (SKOV3) 5.27% [at 11.6 µM] | activity change, negative = cytotoxicity (Tov-21-G) 10.3% [at 11.6 µM] | activity change, negative = cytotoxicity (Tov112D) 11.8% [at 11.6 µM]

C[C@@H]1C(=O)O[C@H]2CC34[C@H]5C[C@@H](C(C)(C)C)C36[C@@H](OC(=O)[C@@H]6O)O[C@@]4(C(=O)O5)[C@]21O (stereo partly specified)
inactive: Potency (CAOV3) | Potency (CASKI) | Potency (Es-2) | Potency (HeLa) | Potency (Hek293T) | Potency (JEG-3) | Potency (OV90) | Potency (PA-1) | Potency (SKOV3) | Potency (Tov-21-G) | Potency (Tov112D)

COc1cc(C(O)C(CO)Oc2ccc(CCCO[C@@H]3O[C@@H](C)[C@H](O)[C@@H](O)[C@H]3O)cc2OC)ccc1O (stereo partly specified)
inactive: Potency (CAOV3) | Potency (CASKI) | Potency (Es-2) | Potency (HeLa) | Potency (Hek293T) | Potency (JEG-3) | Potency (OV90) | Potency (PA-1) | Potency (SKOV3) | Potency (Tov-21-G) | Potency (Tov112D)

CC(C)[C@H]1CCC(CO)=C[C@@H]1/C=C(\CO)C(=O)O
inactive: Potency (CAOV3) | Potency (CASKI) | Potency (Es-2) | Potency (HeLa) | Potency (Hek293T) | Potency (JEG-3) | Potency (OV90) | Potency (PA-1) | Potency (SKOV3) | Potency (Tov-21-G) | Potency (Tov112D)

CC(C)=CC/C=C(/C)[C@H]1CC[C@]2(C)[C@@H]1[C@H](O)CC1[C@@]3(C)CC[C@H](O)C(C)(C)[C@@H]3[C@@H](O[C@@H]3O[C@H](CO)[C@@H](O)[C@H](O)[C@H]3O[C@@H]3O[C@@H](C)[C@H](O)[C@@H](O)[C@H]3O)C[C@]12C (stereo partly specified)
inactive: Potency (CAOV3) | Potency (CASKI) | Potency (Es-2) | Potency (HeLa) | Potency (Hek293T) | Potency (JEG-3) | Potency (OV90) | Potency (PA-1) | Potency (SKOV3) | Potency (Tov-21-G) | Potency (Tov112D)
